In PubChem BioAssay AID2284385 (EPA ToxCast):
Where “and” joins values, the source holds several entries; their conditions need not be identical. Equal values may be shown once. Calls of active or inactive are those of the source. Rule for the calls: active = hit-call score of the fitted dose curve at least 0.9, where 1 is the maximum; inactive = score below 0.9.

Molecular target: human Peroxisome proliferator-activated Receptor alpha (PPARa), PPARA (gene 5465) (UniProt Q07869)
Assay: ERF_TW_NR_COA_hPPARA: Eurofins (ERF) Nuclear Receptor (NR) Functional Coactivator Assay for human Peroxisome proliferator-activated Receptor alpha (PPARa) Agonism & Antagonism, conducted at Taiwan lab site
Protocol: ERF_TW_NR_COA_hPPARA is a biochemical, single-readout assay that uses extracted gene-proteins in a cell-free assay. Measurements were taken 3 hours after chemical dosing in a 96-well plate. See PPARalpha Human NHR Functional Agonist Coactivator Assay, Panlabs.ERF_TW_NR_COA_hPPARA is an assay component calculated from the ERF_TW_NR_COA_hPPARA assay. It is designed to measure FRET using a type of binding reporter as detected by fluorescence intensity of GW7647 with fluorimetry technology.Data from the assay component ERF_TW_NR_COA_hPPARA was analyzed at the assay endpoint, ERF_TW_NR_COA_hPPARA, in the positive analysis fitting direction relative to DMSO as the negative control and baseline of activity. Using a type of binding reporter, gain-of-signal activity can be used to understand changes in binding as they relate to gene PPARA. To generalize the intended target to other relatable targets, this assay endpoint is annotated to the nuclear receptor intended target family, where the subfamily is non-steroidal.
Human recombinant peroxisome proliferators-activated receptor alpha (PPARA, PPARa, PPAR-alpha) hPPAR, NR1C1) receptors expressed in insect are used. Test compound and/or vehicle is incubated with the 2.5 nM receptors and binding buffer in modified kit buffer pH 7.4 for 3 hours at RT. Determination of the amount of complex formed is read microplate reader (excitation:337 nm, emission: 520/490 nm). Test compound-induced increase fluorescence by 50 percent or more (>/=50%) relative to the 1 uM GW7647 response indicates possible PPARa receptor agonist activity. Test compound-induced inhibition of 20 nM GW7647-induced fluorescence response by 50 percent or more (>/=50%) indicates receptor antagonist activity.

Chain of human Peroxisome proliferator-activated Receptor alpha (PPARa), PPARA (gene 5465) (Q07869 whole entry, looked up): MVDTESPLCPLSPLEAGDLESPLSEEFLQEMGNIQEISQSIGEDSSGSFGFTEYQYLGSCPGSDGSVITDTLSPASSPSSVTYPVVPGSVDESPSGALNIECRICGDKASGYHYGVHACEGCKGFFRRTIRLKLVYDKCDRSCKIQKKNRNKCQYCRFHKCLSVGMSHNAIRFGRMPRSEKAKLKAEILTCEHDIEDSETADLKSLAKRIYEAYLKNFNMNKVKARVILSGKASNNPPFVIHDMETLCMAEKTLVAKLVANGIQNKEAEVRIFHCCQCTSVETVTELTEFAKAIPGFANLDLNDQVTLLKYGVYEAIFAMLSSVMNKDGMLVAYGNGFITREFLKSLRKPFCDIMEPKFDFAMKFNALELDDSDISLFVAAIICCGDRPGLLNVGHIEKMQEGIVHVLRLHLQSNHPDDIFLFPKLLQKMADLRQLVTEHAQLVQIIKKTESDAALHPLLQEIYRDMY

| Structure (SMILES) | AC50 | outcome |
| --- | --- | --- |
| O=C(O)C(F)(F)C(F)(F)C(F)(F)C(F)(F)C(F)(F)C(F)(F)C(F)(F)F | 11.5 µM (active) and 17.1 µM (active) | – |
| O=C(O)C(F)(F)OC(F)(F)C(F)(F)OC(F)(F)F | 19.3 µM (active) | – |
| O=C(O)C(F)(F)C(F)(F)C(F)(F)C(F)(F)C(F)(F)C(F)(F)F | 50 µM (active) | – |
| O=S(=O)(O)C(F)(F)C(F)(F)C(F)(F)C(F)(F)C(F)(F)C(F)(F)C(F)(F)C(F)(F)F | – | inactive |
| O=S(=O)(O)C(F)(F)C(F)(F)C(F)(F)C(F)(F)C(F)(F)C(F)(F)F | – | inactive |
